Measurements taken from PubChem BioAssay (EPA / NIEHS).
Inconclusive results are not listed. Calls of active or inactive are those of the source. The calls were made as follows, unless noted: active = hit-call score of the fitted dose curve at least 0.9, where 1 is the maximum; inactive = score below 0.9.

How the values were obtained:
[1] = read-out: Pyruvate Dehydrogenase Kinase 4 (PDK4), PDK4 (gene 5166); assay: LTEA_HepaRG_PDK4: Life Technologies and Expression Analysis (LTEA) Assay for Pyruvate Dehydrogenase Kinase 4 (PDK4) using HepaRG (AID 2283525); conditions: mRNA level, 48 h; actives raise or lower the signal
Procedure, shortened: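 In this multiplexed human HepaRG expression assay, cells are treated 48 h with test chemicals across an eight-point range starting at 100 uM. PDK4 mRNA changes, normalized to ACTB/GAPDH/POLR2A, are fitted in both directions relative to vehicle.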

[2] = read-out: NAD(P)H dehydrogenase [quinone] 1 (NQO1), NQO1 (gene 1728); assay: LTEA_HepaRG_NQO1: Life Technologies and Expression Analysis (LTEA) Assay for NAD(P)H dehydrogenase [quinone] 1 (NQO1) using HepaRG (AID 2283526); conditions: mRNA level, 48 h; actives raise or lower the signal
Procedure, shortened: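 Human HepaRG hepatic cells received chemicals for 48 h in serum-free induction medium with 0.5% DMSO, up to 100 uM. Expression was assessed by TaqMan qRT-PCR against housekeeping controls and fitted bidirectionally against DMSO.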

[3] = read-out: Nuclear factor erythroid 2-related factor 2 (Homo sapiens) (UniProt Q16236); assay: LTEA_HepaRG_NFE2L2: Life Technologies and Expression Analysis (LTEA) Assay for Nuclear factor erythroid 2-related factor 2 (NFE2L2) Transcription Factor using HepaRG (AID 2283527); conditions: mRNA level, 48 h; actives raise or lower the signal;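 also: TaqMan qRT-PCR transcript level normalised to ACTB GAPDH and POLR2A housekeeping genes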
Procedure, shortened: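 Transcript level of NFE2L2 is the read-out, measured by microfluidic TaqMan qRT-PCR and normalized to three housekeeping genes. Human HepaRG cultures received test chemical for 48 h at up to 100 uM in half-log steps. Gain or loss of signal is fitted relative to 0.5% DMSO.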

[4] = read-out: Signal transducer and activator of transcription 3 (Homo sapiens) (UniProt P40763); assay: LTEA_HepaRG_STAT3: Life Technologies and Expression Analysis (LTEA) Assay for Signal transducer and activator of transcription (STAT3) using HepaRG (AID 2283529); conditions: mRNA level, 48 h; actives raise or lower the signal
Procedure, shortened: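 Read-out is STAT3 mRNA level by qRT-PCR, normalized to three housekeeping genes, in human HepaRG liver cells treated for 48 h. Concentrations ran from 100 uM downward in half-log steps; curves were fitted for gain or loss relative to 0.5% DMSO.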

[5] = read-out: solute carrier (SLCO1B1), SLCO1B1 (gene 10599); assay: LTEA_HepaRG_SLCO1B1: Life Technologies and Expression Analysis (LTEA) Assay for solute carrier (SLCO1B1) using HepaRG (AID 2283530); conditions: mRNA level, 48 h; actives raise or lower the signal
Procedure, shortened: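 Differentiated human HepaRG cells were exposed for 48 h in serum-free induction medium to eight half-log concentrations, top 100 uM, in 0.5% DMSO. SLCO1B1 mRNA was measured by qRT-PCR, normalized to ACTB, GAPDH and POLR2A, and fitted bidirectionally against DMSO.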

[6] = read-out: sulfotransferase 2A1 (SULT2A1), SULT2A1 (gene 6822); assay: LTEA_HepaRG_SULT2A1: Life Technologies and Expression Analysis (LTEA) Assay for sulfotransferase 2A1 (SULT2A1) using HepaRG (AID 2283531); conditions: mRNA level, 48 h; actives raise or lower the signal
Procedure, shortened: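 HepaRG human liver cells, 48 h exposure in serum-free induction medium to 8 half-log concentrations topping at 100 µM (0.5% DMSO), duplicate wells. SULT2A1 mRNA measured by TaqMan qRT-PCR, normalized to ACTB/GAPDH/POLR2A; bidirectional fit against DMSO.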

[7] = read-out: Transforming Growth Factor (TGFA), TGFA (gene 7039); assay: LTEA_HepaRG_TGFA: Life Technologies and Expression Analysis (LTEA) Assay for Transforming Growth Factor (TGFA) using HepaRG (AID 2283532); conditions: mRNA level, 48 h; actives raise or lower the signal
Procedure, shortened: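 HepaRG (human liver line), 48 h exposure, 8 conc. half-log down from 100 uM, 0.5% DMSO vehicle, duplicates; serum-free induction medium. TGFA mRNA by TaqMan qRT-PCR, ACTB/GAPDH/POLR2A normalization; gain/loss fit vs DMSO.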

[8] = read-out: Transforming Growth Factor (TGFB1), TGFB1 (gene 7040); assay: LTEA_HepaRG_TGFB1: Life Technologies and Expression Analysis (LTEA) Assay for Transforming Growth Factor (TGFB1) Transporter using HepaRG (AID 2283533); conditions: mRNA level, 48 h; actives raise or lower the signal
Procedure, shortened: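 Differentiated HepaRG cells exposed 48 hr in serum-free induction medium to eight half-log concentrations up to 100 uM (0.5% DMSO), duplicate; TGFB1 mRNA by TaqMan qRT-PCR normalised to ACTB, GAPDH, POLR2A; bidirectional fit against DMSO.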

TIMP1, TIMP1 (gene 7076) = assay: LTEA_HepaRG_TIMP1: Life Technologies and Expression Analysis (LTEA) Assay for TIMP1 using HepaRG (AID 2283534); conditions: mRNA level, 48 h; actives raise or lower the signal;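 also: TaqMan qRT-PCR signal normalized to ACTB GAPDH and POLR2A housekeeping genes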
Procedure, shortened: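 Differentiated HepaRG cells exposed 48 h in serum-free induction medium, duplicates, eight half-log concentrations from 100 uM in 0.5% DMSO. TIMP1 mRNA by qRT-PCR normalized to ACTB, GAPDH, POLR2A; bidirectional fitting against DMSO.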

[9] = read-out: Tumor necrosis factor receptor 1 (TNFRSF1A), TNFRSF1A (gene 7132); assay: LTEA_HepaRG_TNFRSF1A: Life Technologies and Expression Analysis (LTEA) Assay for Tumor necrosis factor receptor 1 (TNFRSF1A) using HepaRG (AID 2283535); conditions: mRNA level, 48 h; actives raise or lower the signal
Procedure, shortened: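 Differentiated HepaRG cells in serum-free induction medium, exposed 48 h in duplicate to 8 half-log concentrations up to 100 uM in 0.5% DMSO. TNFRSF1A mRNA by Fluidigm TaqMan qRT-PCR, normalized to ACTB, GAPDH, POLR2A; bidirectional fit.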

[10] = read-out: Thyroid Hormone Responsive (THRSP), THRSP (gene 7069); assay: LTEA_HepaRG_THRSP: Life Technologies and Expression Analysis (LTEA) Assay for Thyroid Hormone Responsive (THRSP) using HepaRG (AID 2283536); conditions: mRNA level, 48 h; actives raise or lower the signal
Procedure, shortened: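 mRNA induction or loss relative to 0.5% DMSO vehicle was fitted bidirectionally across an eight-point curve whose highest exposure was 100 uM. Human HepaRG liver cells received chemicals in duplicate over 48 h before RNA extraction.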

[11] = read-out: Cellular tumor antigen p53 (Homo sapiens) (UniProt P04637); assay: LTEA_HepaRG_TP53: Life Technologies and Expression Analysis (LTEA) Assay for Tumor Protein P53 (TP53) using HepaRG (AID 2283537); conditions: mRNA level, 48 h; actives raise or lower the signal
Procedure, shortened: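 Differentiated HepaRG cells in serum-free induction medium exposed 48 h in duplicate to 8 half-log concentrations, top 100 uM, 0.5% DMSO. TP53 mRNA by TaqMan qRT-PCR (Fluidigm), normalized to ACTB, GAPDH, POLR2A; fitted bidirectionally versus DMSO.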

[12] = read-out: UDP glucuronosyltransferase (UGT1A1), UGT1A1 (gene 54658); assay: LTEA_HepaRG_UGT1A1: Life Technologies and Expression Analysis (LTEA) Assay for UDP glucuronosyltransferase (UGT1A1) using HepaRG (AID 2283538); conditions: mRNA level, 48 h; actives raise or lower the signal
Procedure, shortened: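 Human liver HepaRG cultures receive test chemical for 48 h, up to 100 uM in 0.5% DMSO, with phenobarbital induction controls. UGT1A1 mRNA is measured by qRT-PCR and normalized to ACTB, GAPDH and POLR2A.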

[13] = read-out: UDP glucuronosyltransferase (UGT1A6), UGT1A6 (gene 54578); assay: LTEA_HepaRG_UGT1A6: Life Technologies and Expression Analysis (LTEA) Assay for UDP glucuronosyltransferase (UGT1A6) using HepaRG (AID 2283539); conditions: mRNA level, 48 h; actives raise or lower the signal
Procedure, shortened: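 Differentiated HepaRG cells, ~100,000/well, were exposed for 48 h in serum-free induction medium with 0.5% DMSO to 8-point half-log series topping at 100 uM, in duplicate. mRNA measured by Fluidigm TaqMan qRT-PCR, normalized to ACTB, GAPDH and POLR2A.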

[14] = read-out: X-box binding protein 1 (XBP1), XBP1 (gene 7494); assay: LTEA_HepaRG_XBP1: Life Technologies and Expression Analysis (LTEA) Assay for X-box binding protein 1 (XBP1) using HepaRG (AID 2283540); conditions: mRNA level, 48 h; actives raise or lower the signal
Procedure, shortened: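 Differentiated human HepaRG cells in serum-free induction medium exposed 48 h in duplicate to eight half-log concentrations up to 100 uM in 0.5% DMSO. XBP1 mRNA measured by Fluidigm TaqMan qRT-PCR, normalized to ACTB, GAPDH, POLR2A; bidirectional fitting against DMSO.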

[15] = LTEA_HepaRG_LDH_cytotoxicity: Cytotoxicity Assessment in the Life Technologies and Expression Analysis (LTEA) Assay (AID 2283563; active = hit-call score of the fitted dose curve at least 0.9, where 1 is the maximum)
Procedure, shortened: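 Differentiated HepaRG cells in serum-free induction medium, exposed 48 h in duplicate to 8 half-log concentrations up to 100 uM in 0.5% DMSO. Cytotoxicity from LDH measured in spent medium, fit relative to DMSO.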

[16] = TOX21_p53_BLA_p2_viability: Viability Assessment in the Tox21 HCT-116 p53 Agonism Beta-lactamase Assay, Phase 2 (AID 2283591; active = hit-call score of the fitted dose curve at least 0.9, where 1 is the maximum;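 also: compound exposure lasted 16 h at 37 °C; actives lower the ATP signal meaning cytotoxicity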)
Procedure, shortened: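 Cytotoxicity readout: CellTiter-Glo ATP luminescence, 30 min at room temperature, after the beta-lactamase read. Cells were HCT116 exposed 16 h at 37C to compounds pin-transferred at 217-fold dilution from DMSO stocks.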

Measured: outcome

Signal transducer and activator of transcription 3 (Homo sapiens), sequence (P40763 whole entry, looked up): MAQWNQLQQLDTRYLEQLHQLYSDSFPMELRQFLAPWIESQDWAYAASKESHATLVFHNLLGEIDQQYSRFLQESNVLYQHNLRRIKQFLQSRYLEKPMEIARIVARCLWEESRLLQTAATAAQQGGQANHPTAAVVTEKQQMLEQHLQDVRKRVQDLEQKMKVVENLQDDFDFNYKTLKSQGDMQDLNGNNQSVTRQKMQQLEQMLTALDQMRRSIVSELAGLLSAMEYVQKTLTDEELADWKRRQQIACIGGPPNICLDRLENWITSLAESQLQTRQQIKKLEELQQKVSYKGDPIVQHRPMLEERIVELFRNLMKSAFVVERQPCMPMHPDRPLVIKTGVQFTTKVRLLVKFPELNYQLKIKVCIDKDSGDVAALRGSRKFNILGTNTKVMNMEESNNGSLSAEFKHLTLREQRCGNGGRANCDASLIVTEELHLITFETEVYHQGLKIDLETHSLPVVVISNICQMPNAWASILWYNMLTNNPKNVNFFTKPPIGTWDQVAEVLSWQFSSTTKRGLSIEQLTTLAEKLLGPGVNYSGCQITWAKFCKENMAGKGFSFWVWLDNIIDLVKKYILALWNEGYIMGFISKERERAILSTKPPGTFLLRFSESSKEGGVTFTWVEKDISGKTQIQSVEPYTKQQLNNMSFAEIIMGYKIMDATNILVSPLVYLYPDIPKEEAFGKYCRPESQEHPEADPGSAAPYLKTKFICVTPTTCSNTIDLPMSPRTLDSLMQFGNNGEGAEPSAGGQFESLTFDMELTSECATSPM
Cellular tumor antigen p53 (Homo sapiens), sequence (P04637 whole entry, looked up): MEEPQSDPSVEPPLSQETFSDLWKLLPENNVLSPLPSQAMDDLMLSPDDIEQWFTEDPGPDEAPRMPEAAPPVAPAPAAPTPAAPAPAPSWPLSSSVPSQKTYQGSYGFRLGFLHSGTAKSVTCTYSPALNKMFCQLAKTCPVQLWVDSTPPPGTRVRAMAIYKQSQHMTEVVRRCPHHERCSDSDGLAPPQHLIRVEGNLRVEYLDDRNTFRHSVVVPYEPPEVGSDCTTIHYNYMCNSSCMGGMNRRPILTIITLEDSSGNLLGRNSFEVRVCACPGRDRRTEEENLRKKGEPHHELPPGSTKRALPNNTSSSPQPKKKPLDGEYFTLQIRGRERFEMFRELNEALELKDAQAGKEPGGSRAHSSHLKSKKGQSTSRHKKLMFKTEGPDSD
Nuclear factor erythroid 2-related factor 2 (Homo sapiens), sequence (Q16236 whole entry, looked up): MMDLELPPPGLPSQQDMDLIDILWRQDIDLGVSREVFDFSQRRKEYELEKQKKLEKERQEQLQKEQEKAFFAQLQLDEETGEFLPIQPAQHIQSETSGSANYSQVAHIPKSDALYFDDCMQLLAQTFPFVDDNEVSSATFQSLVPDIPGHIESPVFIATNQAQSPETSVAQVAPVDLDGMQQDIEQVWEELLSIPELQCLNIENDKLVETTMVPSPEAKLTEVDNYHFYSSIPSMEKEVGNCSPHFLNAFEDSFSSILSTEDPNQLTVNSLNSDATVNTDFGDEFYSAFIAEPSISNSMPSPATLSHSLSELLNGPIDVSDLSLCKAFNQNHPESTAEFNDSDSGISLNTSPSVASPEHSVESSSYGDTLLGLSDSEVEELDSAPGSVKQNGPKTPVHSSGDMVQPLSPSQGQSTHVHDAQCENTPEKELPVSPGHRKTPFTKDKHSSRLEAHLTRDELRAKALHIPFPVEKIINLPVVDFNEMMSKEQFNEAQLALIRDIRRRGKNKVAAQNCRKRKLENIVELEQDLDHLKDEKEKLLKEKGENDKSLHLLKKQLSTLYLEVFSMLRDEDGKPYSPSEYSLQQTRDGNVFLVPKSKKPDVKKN

COP(=S)(OC)SCN1C(=O)c2ccccc2C1=O
inactive: all assays above

OCCCl
not listed: [16]
inactive: all other assays above

c1ccc2c(c1)oc1ccccc12
not listed: [8] | [9]
inactive: all other assays above
